Experimental data: PubChem BioAssay (NCI)
The panel holds about 79,000 compounds, 15% with a hit somewhere; the sample as a whole holds those more often. Values without a mark were called inactive. Activity calls are given as the source filed them. Cut-off read from the data, not from the text of the source: active = growth inhibition above about 70%; inactive = the rest.

How the values were obtained:
[1] = NCI Yeast Anticancer Drug Screen. Data for the rad50 strain (AID 155);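 note: 0% = growth of vehicle-only cultures of the same strain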; settings: S. cerevisiae rad50 strain growth inhibition, hits give high values
In short: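 Vehicle-treated cultures provide the reference for the growth inhibition reported for compound-exposed, repair-deficient yeast.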

[2] = NCI Yeast Anticancer Drug Screen. Data for the mec2-1 strain (AID 157); settings: S. cerevisiae mec2-1 strain, hits give high values
In short: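 Yeast mec2-1 mutant treated with compound. Readout: growth inhibition vs vehicle controls.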

[3] = NCI Yeast Anticancer Drug Screen. Data for the sgs1 mgt1 strain (AID 161);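 note: 0% = growth of cultures given vehicle only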; settings: S. cerevisiae sgs1 mgt1 strain, hits give high values
In short: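 Test agents were incubated with a DNA-repair-mutant yeast strain. Growth was then read and compared against vehicle-treated controls.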

[4] = NCI Yeast Anticancer Drug Screen. Data for the cln2 rad14 strain (AID 165);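 note: 0% = growth equal to vehicle treated cultures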; settings: S. cerevisiae cln2 rad14 strain, hits give high values
In short: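 cln2 rad14 yeast strain; compound exposure; growth inhibition read vs vehicle controls.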

[5] = NCI Yeast Anticancer Drug Screen. Data for the bub3 strain (AID 167); settings: S. cerevisiae bub3 mutant strain, hits give high values
In short: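 Mutant yeast screening strain plus compound; vehicle-treated cultures serve as the 0% inhibition reference.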

[6] = NCI Yeast Anticancer Drug Screen. Data for the mlh1 rad18 strain (AID 175); settings: S. cerevisiae mlh1 rad18 strain growth inhibition, hits give high values
In short: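 Yeast w/ defined DNA-repair lesions; compound exposure; growth vs vehicle controls → % inhibition.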

[7] = at 5.0 µM (retest, dose inferred, filed as 0.5)
[8] = at 50.0 µM (retest, dose inferred, filed as 5.0)

SMILES	growth inhibition [1, 7]	growth inhibition [1, 8]	growth inhibition ([1]; at 50.0 µM)	growth inhibition [2, 7]	growth inhibition [2, 8]	growth inhibition ([2]; at 50.0 µM)	growth inhibition [3, 7]	growth inhibition [3, 8]	growth inhibition ([3]; at 50.0 µM)	growth inhibition [4, 7]	growth inhibition [4, 8]	growth inhibition ([4]; at 50.0 µM)	growth inhibition [5, 7]	growth inhibition [5, 8]	growth inhibition ([5]; at 50.0 µM)	growth inhibition [6, 7]	growth inhibition [6, 8]	growth inhibition ([6]; at 50.0 µM)
O=C(CC(=O)c1ccccc1)CC(=O)c1ccccc1	31%	81% (active)	87.7% (active)	24%	85% (active)	68.5%	38%	85% (active)	74.7% (active)	31%	55%	65.9%	44%	95% (active)	88.7% (active)	38%	95% (active)	84% (active)
CN1C/C(=C\c2ccc(Cl)cc2)C(=O)/C(=C/c2ccc(Cl)cc2)C1	78% (active)	98% (active)	87.2% (active)	73% (active)	99% (active)	88.5% (active)	79% (active)	99% (active)	91% (active)	78% (active)	97% (active)	88% (active)	84% (active)	97% (active)	87.8% (active)	83% (active)	98% (active)	85.2% (active)
CC(=O)/C(=C\c1cccc(Cl)c1)C(=O)CCN(C)C	24%	29%	14.8%	20%	33%	28.8%	20%	29%	50.5%	25%	29%	21.4%	13%	34%	4.4%	23%	40%	25.1%
CC(=O)O[C@@H]1CO[C@H]2O[C@H]3[C@@H](C(C=O)=C[C@H](O)[C@@H]4C5=C(C(C)C)CC[C@]5(C)CC[C@@]34C)[C@@]2(O)C1=O	99% (active)	99% (active)	92.1% (active)	99% (active)	100% (active)	92.8% (active)	97% (active)	100% (active)	92.7% (active)	94% (active)	98% (active)	91% (active)	97% (active)	99% (active)	91.3% (active)	98% (active)	99% (active)	91.7% (active)
Oc1ccc(C2Oc3ccccc3C=C2c2ccccc2)cc1 (configuration not stated)	51%	98% (active)	-10.4%	58%	99% (active)	-25.8%	61%	99% (active)	-5.2%	15%	99% (active)	-14.8%	13%	99% (active)	-1.25%	81% (active)	98% (active)	-7.45%
CCCCn1cnc2c(SCc3ccccc3[N+](=O)[O-])nc(N)nc21	1%	-2%	94.9% (active)	-2%	1%	98.2% (active)	1%	2%	96.9% (active)	-15%	-27%	90.4% (active)	1%	30%	98.7% (active)	3%	3%	96.7% (active)
CC(Nc1ccc(S(=O)(=O)Nc2ncccn2)cc1)c1ccc2cccnc2c1O (configuration not stated)	38%	99% (active)	99.5% (active)	2%	99% (active)	99.5% (active)	11%	99% (active)	98.5% (active)	19%	99% (active)	96.7% (active)	11%	99% (active)	99.3% (active)	14%	98% (active)	99.2% (active)
CCC1(CC(=O)O)OCCc2c1[nH]c1c(C)c(Cl)ccc21 (configuration not stated)	10%	99% (active)	95.7% (active)	1%	99% (active)	98.1% (active)	2%	97% (active)	97.8% (active)	-2%	96% (active)	97.2% (active)	-4%	96% (active)	95.8% (active)	-1%	97% (active)	97.5% (active)
COc1ccc(C2=Nc3cc(C)c(C)cc3NC(c3ccccc3)C2)cc1 (configuration not stated)	11%	11%	43.2%	7%	7%	69.8%	21%	21%	66.9%	1%	1%	9.5%	35%	35%	74.7% (active)	19%	19%	51%
NC(=O)C1CCCN1C(=O)C1CCCN(Cc2cc(CN3CCCC(C(=O)N4CCCC4C(N)=O)C3)cc(CN3CCCC(C(=O)N4CCCC4C(N)=O)C3)c2)C1 (configuration not stated)	2%	9%	78.1% (active)	-5%	-21%	40.7%	-1%	-8%	59.5%	-2%	3%	16.9%	-23%	2%	48.8%	-7%	-1%	28.6%
CCOC(=O)/C(=C\n1c(=O)sc2ccccc21)C(=O)c1ccccc1	18%	24%	24.6%	19%	55%	50.5%	27%	64%	74.8% (active)	22%	26%	19.5%	21%	57%	7.95%	20%	41%	36.2%
BrCc1ccc([Si](c2ccccc2)(c2ccccc2)c2ccc(CBr)cc2)cc1	-3%	-16%	48.1%	14%	8%	20.1%	-15%	-18%	53%	-1%	-25%	78.5% (active)	-2%	-15%	10.5%	3%	-30%	53.5%
CC(C)(C)CCCC(C(=O)O)c1ccccc1 (configuration not stated)	0%	50%	82.6% (active)	-10%	54%	75.8% (active)	-2%	31%	63%	-10%	60%	76.8% (active)	-7%	57%	55.1%	-7%	49%	85.1% (active)
N#CCCN(CCC#N)c1ccc(C(Sc2ccccc2)C(NC(=O)c2cc([N+](=O)[O-])ccc2Cl)C(=O)Sc2ccccc2)cc1 (configuration not stated)	29%	74% (active)	75.7% (active)	25%	93% (active)	58.8%	30%	85% (active)	51.3%	16%	37%	51.6%	22%	91% (active)	74.7% (active)	47%	85% (active)	73.3% (active)
Cc1ccc([P+](CCN2C(=O)c3ccccc3C2=O)(c2ccc(C)cc2)c2ccc(C)cc2)cc1	77% (active)	98% (active)	89.8% (active)	72% (active)	99% (active)	90.3% (active)	89% (active)	99% (active)	90.5% (active)	71% (active)	99% (active)	87.9% (active)	86% (active)	99% (active)	90.5% (active)	64%	98% (active)	87.7% (active)
CCCCCCCCCCCCCCCCN1CCSCC1	39%	98% (active)	98.3% (active)	45%	99% (active)	99% (active)	65%	99% (active)	98.9% (active)	23%	99% (active)	98.7% (active)	36%	99% (active)	99% (active)	69%	99% (active)	98.7% (active)
Cc1c(-c2ccccc2)sc(/N=C/c2cc(Br)cc(Br)c2O)c1C#N	-17%	63%	5.9%	10%	34%	25.3%	15%	84% (active)	29%	11%	12%	10.8%	5%	75% (active)	19.2%	10%	60%	62.9%
Cc1ccccc1C(CC(=O)O)C(C)c1ccccc1 (configuration not stated)	14%	53%	20.5%	18%	53%	88.8% (active)	9%	66%	77.9% (active)	13%	60%	73.2% (active)	32%	80% (active)	97.2% (active)	12%	45%	86.2% (active)
C#CC(CC)(CC)NC(=O)NC(C)(C)C	0%	-18%	2.1%	-26%	-25%	0.85%	-11%	-1%	35.5%	2%	23%	-1.85%	-19%	-17%	28.4%	-21%	-59%	2.3%
